About 79,000 compounds went through this panel and 15% of them were active in at least one assay; those are over-represented in the sample as a whole. Activity calls are given as the source filed them. No stated cut-off is given here; in the data, active means growth inhibition above about 70%; inactive means the rest.
Experiments:
[1] = NCI Yeast Anticancer Drug Screen. Data for the rad50 strain (AID 155);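 further: 0% = growth of vehicle-only cultures of the same strain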; conditions: S. cerevisiae rad50 strain growth inhibition; at 50.0 µM; hits give high values
Procedure, shortened: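 Yeast carrying a defined DNA repair defect were exposed to test compounds, and growth was compared with vehicle-treated controls to give percent inhibition.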

[2] = NCI Yeast Anticancer Drug Screen. Data for the mec2-1 strain (AID 157); conditions: S. cerevisiae mec2-1 strain, at 50.0 µM, hits give high values
Procedure, shortened: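 Mutant yeast (mec2-1) grown with compound; growth inhibition relative to vehicle control reported.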

[3] = NCI Yeast Anticancer Drug Screen. Data for the sgs1 mgt1 strain (AID 161);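 further: 0% = growth of cultures given vehicle only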; conditions: S. cerevisiae sgs1 mgt1 strain, at 50.0 µM, hits give high values
Procedure, shortened: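 Yeast cells carrying a defined DNA-repair defect were exposed to test compounds. Growth inhibition was measured relative to vehicle-treated controls.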

[4] = NCI Yeast Anticancer Drug Screen. Data for the cln2 rad14 strain (AID 165);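 further: 0% = growth equal to vehicle treated cultures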; conditions: S. cerevisiae cln2 rad14 strain, at 50.0 µM, hits give high values
Procedure, shortened: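 Readout is yeast growth inhibition versus vehicle-treated controls, using a strain with cln2 and rad14 alterations exposed to compound.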

[5] = NCI Yeast Anticancer Drug Screen. Data for the bub3 strain (AID 167); conditions: S. cerevisiae bub3 mutant strain, at 50.0 µM, hits give high values
Procedure, shortened: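 Compounds were applied to a genetically altered yeast strain carrying a cell-cycle control defect. Growth inhibition was scored against vehicle-treated controls.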

[6] = NCI Yeast Anticancer Drug Screen. Data for the mlh1 rad18 strain (AID 175); conditions: S. cerevisiae mlh1 rad18 strain growth inhibition; at 50.0 µM; hits give high values
Procedure, shortened: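 Genetically defined yeast (DNA repair-deficient) exposed to compounds; growth inhibition determined relative to vehicle.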

Measured: growth inhibition

Clc1cc(Cl)c2ccc3c(Cl)cc(Cl)c4ccc1c2c43
inactive: [1] -18.6% | [2] -33.3% | [3] -10.8% | [4] 7.3% | [5] -30.8% | [6] -20.6%

CCOC(=O)c1ccc2c(c1)Cc1c-2cc(Br)c(N)c1Br
active: [1] 78.5%
inactive: [2] 3.1% | [3] 45% | [4] 9.15% | [5] 18.4% | [6] 47%

O=C(O)CCn1ccc2ccccc21
inactive: [1] 3.65% | [2] -0.55% | [3] 4.8% | [4] 5.9% | [5] 3.1% | [6] 1.6%

COc1ccc2c(c1)OC(OC)(c1ccc(OC)c(OC)c1)C(O)(OC)C2=O (stereo not drawn)
inactive: [1] 39.4% | [2] 14.8% | [3] 27.6% | [4] 19.6% | [5] 11.8% | [6] 29%

CC(C=O)C1CCCCC1 (stereo not drawn)
inactive: [1] 9.15% | [2] 10.1% | [3] 0.6% | [4] 7.4% | [5] 8.95% | [6] 5.6%

Cc1cc(N(CCC#N)CCC#N)ccc1/C=C1/N=C(c2ccccc2)N(N)C1=O
inactive: [1] -2.55% | [2] 13.2% | [3] 9.9% | [4] 2.7% | [5] 5.15% | [6] -3.3%

O=C1NC(=O)C(c2ccccc2)(c2ccsc2)N1 (stereo not drawn)
inactive: [1] 12.3% | [2] -4.3% | [3] 1.95% | [4] 10.6% | [5] 1% | [6] 13.6%

CCOC(=O)CC/C(=N/Nc1ccc(Cl)cc1[N+](=O)[O-])C(=O)OCC
inactive: [1] 11.7% | [2] -39.9% | [3] -31.9% | [4] -7.6% | [5] -24.6% | [6] -0.4%

O=[N+]([O-])c1ccc(C2=Nc3ccccc3S(=O)C(c3ccccc3)C2)cc1 (stereo not drawn)
inactive: [1] 5.3% | [2] -27.3% | [3] 19.9% | [4] 3.45% | [5] 10.7% | [6] 20.6%

Cc1cc(NC(C)C)c(C)cc1NC(C)C
inactive: [1] 49% | [2] 31.9% | [3] 47.1% | [4] 21.8% | [5] 33.5% | [6] 43.8%

NC(=O)Cc1cc2c(cc1CO)OCO2
inactive: [1] 3.85% | [2] 1.8% | [3] 2.45% | [4] 7.9% | [5] -13.3% | [6] 5.55%

CC(C)CC(CC(C)C)=NNC(N)=O
inactive: [1] 17.3% | [2] 23% | [3] 9.05% | [4] 18.9% | [5] 7% | [6] 24.4%

O=C1CC(=O)N2CCCCC2N1 (stereo not drawn)
inactive: [1] -17.7% | [2] -5.15% | [3] -0.25% | [4] -10.9% | [5] 6.4% | [6] -25.7%

CCC(=O)N1C(=O)OCC1C(C)C (stereo not drawn)
inactive: [1] -2.8% | [2] -21.4% | [3] -22.3% | [4] 13.1% | [5] -9.35% | [6] 14.8%

Cc1ccc(I)cc1
inactive: [1] -59.4% | [2] -32.6% | [3] -33.9% | [4] -7.5% | [5] -2.9% | [6] -19.1%

Cc1c([N+](=O)[O-])cc(C(C)(C)C)c(OC(=O)Nc2ccc(Cl)cc2)c1[N+](=O)[O-]
inactive: [1] 41.4% | [2] 63.7% | [3] 65.7% | [4] 52.2% | [5] 27.6% | [6] 69%

O=C(O)C1=CC(c2ccccc2O)=NCCN1
inactive: [1] -20.8% | [2] -0.75% | [3] 0.7% | [4] -34.6% | [5] -4.1% | [6] 3.6%

Clc1nc2ccccc2c2ccccc12
inactive: [1] 36.5% | [2] -3.6% | [3] -4% | [4] 29.5% | [5] -13.2% | [6] 4.5%

COc1ccccc1C(N)c1ccccc1 (stereo not drawn)
inactive: [1] -13.1% | [2] -0.75% | [3] 15.9% | [4] 5.8% | [5] -0.7% | [6] 13.6%

O=C1CC2CCCC23CC2(CCN13)OCCO2 (stereo not drawn)
inactive: [1] -3.15% | [2] 0.7% | [3] -0.3% | [4] -27.4% | [5] -2.3% | [6] 6.35%

O=C1/C(=C/c2ccccc2)Oc2cc(O)ccc21
inactive: [1] 31.9% | [2] -13.8% | [3] 33% | [4] 30.4% | [5] 27.4% | [6] 34.9%

CC(C)(C)C(=O)N1C(C(=O)O)Cc2ccccc2[C@@H]1Cc1ccccc1 (stereo partly drawn)
inactive: [1] -6.9% | [2] -7.25% | [3] -16.1% | [4] 22.5% | [5] -11.1% | [6] -29.5%

N#CC(c1ccccc1)[N+](=O)[O-] (stereo not drawn)
inactive: [1] 11.2% | [2] -5.05% | [3] -2.45% | [4] 9.3% | [5] -2.95% | [6] 22.8%

CCCCCCCCNC(=O)CBr
inactive: [1] 5.3% | [2] 9.85% | [3] 22.8% | [4] -25.4% | [5] 13.3% | [6] 6.15%

CCOC(=O)CCC[n+]1cccc(C#N)c1
inactive: [1] 3.3% | [2] 1.4% | [3] 2% | [4] -3.35% | [5] -3.15% | [6] -1.35%

CCCCCCCCCC1(C(=O)OCC)OC1(C)C (stereo not drawn)
inactive: [1] 8.55% | [2] -15.8% | [3] 5.75% | [4] 10.5% | [5] 15.2% | [6] -11.8%

C[C@@]12CCC[C@H]1[C@@H]1CCC3=CC(=O)CC[C@]3(C)[C@H]1CC2
inactive: [1] 4.15% | [2] 1.45% | [3] -5.55% | [4] -27.1% | [5] 10.7% | [6] 1.05%

CC(=O)NC(C)(CO)C(=O)O (stereo not drawn)
inactive: [1] 22.6% | [2] 12.7% | [3] 19.4% | [4] 13.4% | [5] 7.35% | [6] 14.1%

CCCCC(=O)NCCNC(=O)CCCC
inactive: [1] -0.5% | [2] 7% | [3] -1.8% | [4] -18.6% | [5] 14.2% | [6] 9.55%

CSc1n[nH]c(NC(=O)c2ccccc2Br)n1
inactive: [1] 4.2% | [2] -0.9% | [3] 29.4% | [4] -19.6% | [5] 3.65% | [6] 30.5%

CCOC(=O)c1cc2sc(NC(=O)c3ccco3)nc2o1
inactive: [1] 10.8% | [2] 12.2% | [3] 48.8% | [4] 4.3% | [5] 6.6% | [6] 27.6%

COc1ccc2c(c1)CCC1=C2CCC(C(=O)O)C1(C)C(=O)O (stereo not drawn)
inactive: [1] 1.9% | [2] -3% | [3] 9.25% | [4] 4.15% | [5] -4.25% | [6] -25.4%

CCCSc1nc2c(=O)n(C)c(=O)[nH]c2n1C
inactive: [1] -10.2% | [2] -1.8% | [3] -6.95% | [4] -36.3% | [5] -12.2% | [6] -3.55%

CCCNC(=O)Nc1ccc2c(c1)Cc1cc([N+](=O)[O-])ccc1-2
inactive: [1] -12.2% | [2] 2.5% | [3] -4.3% | [4] -42% | [5] 6.75% | [6] -14.3%

CCOC(=O)c1c2cccccc-2nc1Nc1cccc2c(C)ccnc12
inactive: [1] 11.7% | [2] -21% | [3] -2.8% | [4] 9.7% | [5] -16.1% | [6] 5.55%

CC12CCC(=O)[C@@]1(C)CCCC2=O (stereo partly drawn)
inactive: [1] -13% | [2] 5% | [3] -23.1% | [4] 6.8% | [5] -6.9% | [6] 5.05%

CC(=O)N[C@H](CO)[C@H](O)c1ccc([N+](=O)[O-])cc1
inactive: [1] -12.2% | [2] 10.1% | [3] 9% | [4] -47.6% | [5] 16.1% | [6] 19.6%

Cc1cc2c(c3c1C(=O)CC3)CCCC2(C)C
inactive: [1] 9.3% | [2] 3.9% | [3] 2.75% | [4] -6.2% | [5] 2.15% | [6] -1.8%

CN(C)c1nc(N(C)C)nc(N(C)C=O)n1
inactive: [1] -4.9% | [2] -21.9% | [3] -30.7% | [4] -2.85% | [5] -27.6% | [6] -5.55%

O=C1C=CC2(C=C1)OCC(=O)O2
inactive: [1] 6.15% | [2] 10.2% | [3] 3.25% | [4] 4.65% | [5] -3.1% | [6] 0.5%

Cc1ccc(S(=O)(=O)N/N=c2/sc3ccccc3n2C)cc1
inactive: [1] -35% | [2] -19.1% | [3] -33.5% | [4] -7.85% | [5] -8.2% | [6] -22.3%

COc1ccc(C(=O)Nc2c(N)ncnc2N)cc1
inactive: [1] 16.8% | [3] 35.1% | [4] -3.6% | [5] 16.5% | [6] 15.1%
active: [2] 73.7%

O=C1OCCC1=P(c1ccccc1)(c1ccccc1)c1ccccc1
inactive: [1] -5.6% | [2] -30.9% | [3] 6.9% | [4] 9.45% | [5] -7.4% | [6] -4.85%

From PubChem BioAssay (NCI)
